PubChem BioAssay (Tox21)
Results filed as inconclusive are left out. Unmarked numbers belong to inactive results. Active and inactive are the calls of the source. Calls come from the whole dose curve; as a rule, active = well fitted cell-killing curve with a large enough effect in the repeat runs; inconclusive = weak or mixed curves; inactive = flat fitted curve, though single readings scatter.

Assay: qHTS RealTime-Glo MT Cell Viability Assay in HepG2 cells - 8 hour (AID 1224873); note: nearly all actives have a fitted effect of over 55% in size
Details: RealTime-Glo luminescence; series mostly up to 76.8 µM
Description: National Center for Advancing Translational Sciences [NCATS]
NIH Chemical Genomics Center [NCGC]
U.S. Environmental Protection Agency [EPA]
National Institutes of Environmental Health Sciences [NIEHS]
National Toxicology Program [NTP]
U.S. Food and Drug Administration [FDA]
Measure of cell viability is critical in the cell-base assay. Analysis of cell viability is necessary for the characterization of cell responses to cytotoxic drugs and environmental stress. A RealTime-Glo MT Cell Viability Assay to monitor cell viability in real time of continues cell culture during 40 hours of compound treatment was used to screen Tox21 10K library compounds in HepG2 cells. The RealTime-Glo MT Cell Viability Assay is a nonlytic, homogeneous, bioluminescent method to measure cell viability in real time using a simple, plate-based method. The assay involves adding NanoLuc luciferase and a cell-permeant prosubstrate to cells in culture. Viable cells reduce the proprietary prosubstrate to generate a substrate for NanoLuc luciferase. This substrate diffuses from cells into the surrounding culture medium, where it is rapidly used by the NanoLuc Enzyme to produce a luminescent signal. The signal correlates with the number of viable cells, making the assay well suited for cytotoxicity studies.
Tox21 Assay Protocol Summary:
The mixture of HepG2 cell suspension and reagents were dispensed at 600cells/6 ul/well in 1536-well tissue culture treated black solid bottom plates using a Multidrop dispenser. After the assay plates were incubated at a 37 C/5% CO2 incubator for 5 hours, 23 nL of compounds dissolved in DMSO, positive and negative controls was transferred to the assay plate by a pintool work station. The plates were incubated at 37 C for 40 hours. The luminescence intensity were measured at 0h, 8h, 16h, 24h, 32h and 40h time points using ViewLux plate reader during compound treatment.
% is set by controls: 0 for no effect and ±100 for the full control effect.

Row | SMILES | outcome | viability change, negative = cytotoxic
1 | CCOCCOCCOC(C)=O | inactive | –
2 | O=C1CCCc2c(O)cccc21 | inactive | –
3 | O=C(O)COc1ccc2ccccc2c1 | inactive | –
4 | O=C(O)CCCCCCCCCC(=O)O | inactive | –
5 | CC(C)(C)NCC(O)COc1cccc2c1CCC(=O)N2 (stereo not given) | inactive | –
6 | CC(=O)OC1CCC(C(C)(C)C)CC1 (stereo not given) | inactive | –
7 | COc1cnc(NS(=O)(=O)c2ccc(N)cc2)nc1 | inactive | –
8 | O=C(O)Cc1ccccc1Oc1ccc(Cl)cc1Cl | inactive | –
9 | CC(C)=CCC/C(C)=C\C#N | inactive | –
10 | CC(C)C(=O)Nc1cccc(C2CN3CCSC3=N2)c1 (stereo not given) | inactive | –
11 | CCCCN(CCCC)CCCCCCN(CCCC)CCCC | inactive | –
12 | CCCC(=O)CC | inactive | –
13 | CC(=O)SCC(CC(=O)c1ccc(C)cc1)C(=O)O (stereo not given) | inactive | –
14 | Nc1ccc(C(=O)NCC(=O)O)cc1 | inactive | –
15 | C=C(C)C(=O)OCCOC1CC2CC1C1C=CCC21 (stereo not given) | inactive | –
16 | CCCC(=O)OC | inactive | –
17 | N#CC1(N)CCCCC1 | inactive | –
18 | Cc1cc(N)no1 | inactive | –
19 | O=C[C@@H](O)[C@H](O)[C@H](O)CO | inactive | –
20 | COC(=O)c1c(C)cc(O)c(C)c1O | inactive | –

Row | SMILES | outcome | viability change, negative = cytotoxic
21 | CC(C)(C)OC(=O)c1ccccc1C(=O)O | inactive | –
22 | C=CCn1cc[n+](C)c1 | inactive | –
23 | Cc1ccc(OC(=O)CC(C)C)cc1 | inactive | –
24 | OCCC(F)(F)C(F)(F)C(F)(F)C(F)(F)C(F)(F)C(F)(F)F | inactive | –
25 | CCCCS | inactive | –
26 | NC[C@H]1O[C@H](O[C@H]2[C@H](O)[C@@H](O[C@H]3O[C@H](CO)[C@@H](O)[C@H](N)[C@H]3O)[C@H](N)C[C@@H]2N)[C@H](N)[C@@H](O)[C@@H]1O | – | 4% [at 15.8 µM]
27 | CC(=O)c1ccc(O)c(C(N)=O)c1 | inactive | –
28 | CCCCCCCCCCCC(C)=O | inactive | –
29 | CN(C)CCc1c[nH]c2ccc(C[C@H]3COC(=O)N3)cc12 | inactive | –
30 | NC(=O)CC[C@@H](N)C(=O)O | inactive | –
31 | O=S(=O)(O)c1cc(I)c(O)c2ncccc12 | inactive | –
32 | CCC(=O)OCCOc1ccccc1 | inactive | –
33 | COc1cc(OC)cc(OC)c1 | inactive | –
34 | C/C=C(\C)C=O | inactive | –
35 | CCCCCCCCCCCCCCCC/C=C/C1CC(=O)OC1=O (stereo not given) | inactive | –
36 | COCCCOc1cc(C[C@@H](C[C@H](N)[C@@H](O)C[C@H](C(=O)NCC(C)(C)C(N)=O)C(C)C)C(C)C)ccc1OC | inactive | –
37 | C=CCOC(=O)CCCCCCCC | inactive | –
38 | Cc1cc(O)c(Cl)cc1C | inactive | –
39 | O=CN1CCCCC1 | inactive | –
40 | C=COCCCCO | inactive | –
